Screening data from PubChem BioAssay.
Only some compounds are listed: those with a hit (about 0.95% of all), similar ones and a draw of the others.
TexasRed autofl – qHTS Assay for Spectroscopic Profiling in Texas Red Spectral Region; Compound fluorescence, Texas Red channel, 547/618 nm; hits give high values; max dye-equivalent concentration, M; 59,000 compounds, 0.06% hits; in the data active = max dye-equivalent concentration above about 10 nM; inconclusive = between about 1.1 nM and that limit
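Fluorescence at ex 547/em 618 nm, normalized against an on-plate Texas Red standard series to give dye-equivalent concentration per compound concentration. Buffer 100 mM Tris, pH 8.0; 15 min RT incubation before CCD imaging.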
Resorufin fluor – qHTS Assay for Spectroscopic Profiling in Resorufin Spectral Region | Compound fluorescence, resorufin region 547/598 nm, buffer; hits give high values | max dye-equivalent concentration, M | 59,000 compounds, 0.04% hits | AID 588, 2007
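Dye-equivalent concentration values derive from comparing each well's 547/598 nm fluorescence against resorufin standards included on every plate. Incubation was 15 min at room temperature in 100 mM Tris, pH 8.0.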
A647 fluor – qHTS Assay for Spectroscopic Profiling in A647 Spectral Region; Compound fluorescence, A647 channel (570/671 nm), Tris buffer; max dye-equivalent concentration, M; 59,000 tested, under 10 active; AID 592, 2007
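Tris 100 mM pH 8.0; cpd + A647 stds pin-transferred; 15 min RT; CCD imager, ex 570/em 671. Output = A647-equivalent conc. per cpd conc.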
A488 fluor – qHTS Assay for Spectroscopic Profiling in A488 Spectral Region. AID 591, 2007. max dye equivalency, M. 59,000 compounds, 0.1% hits. compound autofluorescence, A488 spectral region, dye equivalency; Compound Type: qHTS ECL - MLSMR
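Compound autofluorescence was read in 100 mM Tris pH 8.0 after 15 min at room temperature, ex 480 nm/em 540 nm. Intensities were converted to A488 dye-equivalent concentration using an on-plate six-point A488 standard curve.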
Fluorescein autfl – qHTS Assay for Spectroscopic Profiling in Fluorescein Spectral Region | max fluorescein-equivalent concentration, M | 59,000 compounds, 0.91% hits | Compound autofluorescence, 480/540 nm, fluorescein-equivalent; hits give high values; in the data active = max fluorescein-equivalent concentration above about 10 nM; inconclusive = between about 1.1 nM and that limit
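Normalized response (dye-equivalent concentration) derives from comparing each well's 540 nm emission, under 480 nm excitation, with plate-resident fluorescein standards. Compounds were held in 100 mM Tris, pH 8.0, for 15 min at room temperature.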
Rhodamine autofl – qHTS Assay for Spectroscopic Profiling in Rhodamine Spectral Region; AID 594, 2007; max dye-equivalent concentration, M; 59,000 compounds, 0.05% hits; Rhodamine-region fluorescence, 547/598 nm, Tris buffer; hits give high values; in the data active = max dye-equivalent concentration above about 11 nM; inconclusive = between about 1.1 nM and that limit
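qHTS spectral profiling of compounds without any target or enzyme present, in pH 8.0 Tris buffer; plates were read after a 15-minute room-temperature incubation using the rhodamine-region filter set.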
Of the large screens only hits and unclear results are named; the others gave an inactive call; ! = repeats disagree. Unless noted, no rule for the calls is given here.

CCOC(=O)c1c(N)n(CCN2CCCCC2)c2nc3ccccc3nc12	none
CC(C)[C@@]1(NC(=O)[C@H]2C[C@H]3c4cccc5[nH]cc(c45)C[C@@H]3N(C)C2)O[C@]2(O)[C@H]3CCCN3C(=O)[C@H](Cc3ccccc3)N2C1=O	Fluorescein autfl inconclusive
NC(N)=Nc1ccc2[nH]c3c(c2c1)C[C@]1(O)[C@@H]2Cc4ccc(O)c5c4[C@]1(CCN2CC1CC1)[C@H]3O5	Fluorescein autfl inconclusive
CCN(CC)C(=O)N[C@@H]1C=C2c3cccc4[nH]cc(c34)C[C@@H]2N(C)C1	TexasRed autofl inconclusive, Fluorescein autfl 1.3e-08M!
C[C@@H]1O[C@H](O[C@H]2C[C@@H](O)[C@]3(CO)[C@H]4[C@H](O)C[C@]5(C)[C@@H](C6=CC(=O)OC6)CC[C@@]5(O)[C@H]4CC[C@]3(O)C2)[C@@H](O)[C@H](O)[C@H]1O	none
O=c1cccc2n1C[C@@H]1C[C@H]2CN2CCCC[C@H]12	none
CN1C[C@@H](CS(=O)(=O)N(C)C)C[C@H]2c3cccc4c3c(cn4C)C[C@@H]21	TexasRed autofl inconclusive, Fluorescein autfl 1.86e-08M
CN1CC=C2C(C#N)=C(N)C(C#N)(C#N)C(c3ccncc3)C2C1 (configuration not stated)	TexasRed autofl inconclusive, A488 fluor inconclusive, Fluorescein autfl 4.17e-08M
C=C(C)[C@H]1[C@H]2OC(=O)[C@@H]1[C@]1(O)C[C@H]3O[C@]34C(=O)O[C@H]2[C@]14C	none
CC[C@H](CO)NC(=O)[C@@H]1C=C2c3cccc4c3c(cn4C)C[C@@H]2N(C)C1	Fluorescein autfl 1.5e-08M
CCOC(=O)c1ccc(NC(=O)c2c(O)[nH]c(=O)[nH]c2=O)cc1	TexasRed autofl inconclusive, A488 fluor 2.34e-06M, Fluorescein autfl 4.06e-05M, Rhodamine autofl inconclusive
COCCOC(=O)c1c(N)n(Cc2ccc(OC)cc2)c2nc3ccccc3nc12	TexasRed autofl inconclusive
N[C@H](Cc1ccc2oc3cc(=O)c4ccccc4c-3nc2c1)C(=O)O	TexasRed autofl 4.7e-08M, Resorufin fluor inconclusive, A488 fluor 3.89e-08M, Fluorescein autfl 8.49e-07M, Rhodamine autofl 1.16e-08M
NNc1c(C(N)=O)c2c(N)ncnc2n1[C@@H]1O[C@H](CO)[C@@H](O)[C@@H]1O	none
O=c1[nH]c(=O)n(CCC2=CCCCC2)c(O)c1C=NCCN1CCNCC1	none
O=C(CCCN1CCC2(CC1)C(=O)N(CCc1ccc(N=C=S)cc1)CN2c1ccccc1)c1ccc(F)cc1	Fluorescein autfl inconclusive
COCCOC(=O)c1c(N)n(Cc2ccco2)c2nc3ccccc3nc12	A488 fluor inconclusive, Fluorescein autfl 4.28e-08M
COc1ccc(Cn2c(N)c(C(=O)NCc3ccco3)c3nc4ccccc4nc32)cc1OC	Fluorescein autfl inconclusive
C[C@@H]1[C@H]2C=C[C@@H]1[C@@H](c1c3ccc(=O)c(O)c-3oc3c(O)c(O)ccc13)[C@@H]2C(=O)O	Fluorescein autfl inconclusive
CN1C[C@H](CNC(=O)OCc2ccccc2)C[C@@H]2c3cccc4c3c(cn4C)C[C@H]21	A488 fluor inconclusive, Fluorescein autfl 4.72e-08M
CCN(CC)c1ccc(N=Cc2c(O)n(CCC3=CCCCC3)c(=O)[nH]c2=O)cc1	A488 fluor inconclusive, Fluorescein autfl 9.3e-08M
CC(C)C[C@H]1C(=O)N2CCC[C@@H]2[C@@]2(O)O[C@](NC(=O)[C@@H]3C=C4c5cccc6[nH]cc(c56)C[C@@H]4N(C)C3)(C(C)C)C(=O)N12	A488 fluor inconclusive, Fluorescein autfl 4.9e-08M
C[C@@]12CC[C@H]3[C@@H](CCC4=CC(=O)CC[C@]43C)[C@H]1CCC2=O	none
COc1cccc2c1C(=O)c1c(O)c3c(c(O)c1C2=O)C[C@](O)(/C(C)=N\O)C[C@@H]3O[C@H]1C[C@H](N)[C@@H](O)[C@H](C)O1	TexasRed autofl 1.89e-08M, Resorufin fluor 1.72e-08M, A488 fluor inconclusive, Fluorescein autfl 7.63e-08M, Rhodamine autofl 2.98e-08M
CN1C[C@H](C(=O)N[C@@]2(C)O[C@@]3(O)[C@H]4CCCN4C(=O)[C@@H](Cc4ccccc4)N3C2=O)C=C2c3cccc4[nH]cc(c34)C[C@@H]21	Fluorescein autfl 1.8e-08M
COc1cc2ccccc2c2cc([N+](=O)[O-])oc12	A488 fluor inconclusive, Fluorescein autfl 4e-08M
CC[C@@H]1CN2CC[C@@H]1C[C@H]2[C@@H](O)c1ccnc2ccc(OC)cc12	none
C=CCn1c(O)c(C=Nc2ccc(N(CC)CC)cc2)c(=O)[nH]c1=O	Fluorescein autfl 1.4e-08M
